# Laboratory results reported in PubChem BioAssay (NCATS).
# Results filed as inconclusive are left out. The source made the active and inactive calls. Calls follow the shape of the dose curve; as a rule, active = well fitted inhibition curve with a large enough effect; inconclusive = small, poorly fitted or top-dose-only effect; inactive = no such curve, though single readings can be large or run the other way.
# System: Zika virus NS2B-NS3 protease (linked construct)
# Assay: Primary screen NINDS Rhodamine qHTS for Zika virus inhibitors (AID 1347160); also: nearly all actives have a fitted effect of over 55% in size
# Details: purified NS2B-NS3 protease, Rhodamine110 substrate fluorescence; series mostly up to 57.1 µM; activity change, negative = inhibition: at the top concentration
# In short: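 Purified linked NS2B-NS3 protease (NS2B hydrophilic domain joined to NS3 protease by flexible linker), 25 nM in 10 mM Tris-HCl pH 8.0, 0.01% Tween 20. Compounds titrated, 15 min preincubation at room temperature; 1.5 microM Rhodamine110 substrate, FITC fluorescence change over 15 min.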
# % is scaled to controls: 0 for no effect and ±100 for the full control effect.
Structure (SMILES),"activity change, negative = inhibition",outcome
Clc1ccc2c(c1)N=C(N1CCNCC1)c1ccccc1N2,96.3% (inactive),
CN(C)c1cc2c(Nc3ccc4c(cnn4Cc4ccccc4)c3)ncnc2cn1,4.51% (inactive),
CCCN(CCC)C(=O)C(CCC(=O)OCCCN1CCN(CCOC(=O)Cc2c(C)n(C(=O)c3ccc(Cl)cc3)c3ccc(OC)cc23)CC1)NC(=O)c1ccccc1 (configuration not stated),115% (inactive),
COc1ccccc1N1CCN(CCN2C(=O)CC3(CCCC3)CC2=O)CC1,30.2% (inactive),
CCNC(=O)NCCCOc1cccc(CN2CCCCC2)c1,-12.3% (inactive),
O=C(NN1CCCC1)NS(=O)(=O)c1ccc(Cl)cc1,,inactive
COc1cc(NS(=O)(=O)c2ccc(N)cc2)nc(C)n1,-2.46% (inactive),
C[C@H](CN1CCCC1)C(=O)c1ccc(C(F)(F)F)cc1,,inactive
CN1[C@@H]2CC[C@H]1CC(NC(=O)n1c(=O)[nH]c3ccccc31)C2 (some centres not stated),,inactive
Cc1nn(-c2ccccc2)c(C)c1/C=N/N1CCN(Cc2ccccc2)CC1,0.142% (inactive),
N[C@@H](Cn1ccc(=O)c(O)c1)C(=O)O,,inactive [at 4.91 µM]
O=C1NC(c2cccc([N+](=O)[O-])c2)=CCN1c1ccccc1O,11.1% [at 15.1 µM] (inactive),
CC1CC(=O)NN=C1c1ccc(NCC(C)(C)NCC(O)COc2cc(Cl)ccc2C#N)cc1 (configuration not stated),118% (inactive),
COC(=O)C1=CO[C@@H](O)[C@@H]2C(CO)=CC[C@H]12,-17% (inactive),
CC(C(O)c1ccccc1)N(C)CCOC(c1ccccc1)c1ccccc1 (configuration not stated),118% (inactive),
CC(C)N(CCC(=O)c1ccc2ccccc2c1)Cc1ccccc1,32.3% (inactive),
C[N+]1(CC2COC(c3ccccc3)(c3ccccc3)O2)CCCCC1 (configuration not stated),,inactive [at 33.1 µM]
